# Assay outcomes from PubChem.
# Hits are enriched below; roughly 1.3% of the tested compounds scored in any of these assays.
# Akt phos inh = HTS Assay for Inhibitors of Akt Phophorylation: Primary Screen. Neuro2A IGF-stimulated pAkt S473 HTRF, 20 min; stronger effect = lower value. activity change, % for hits at 50 µM. AID 651550, 2012. 0.32% of 360,000 active; in the data active means activity change below about -80%; inconclusive means mostly about -51% to -80%; further: on the % scale 0 is the no-effect control and ±100 the full control effect
#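 Neuro2A cells (4,500/well, DMEM with 0.5% FBS) were treated with compound at a single 50 µM final concentration, stimulated with 6 nM IGF for 20 min at 37 °C, and lysed. Phospho-Akt Ser473 was read by HTRF as 665/615 ratio ×10^4.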
# TSHR antagonist = Antagonists of the Thyroid Stimulating Hormone Receptor: HTS campaign; TSHR-expressing cells, TSH-stimulated cAMP HTRF, 2 h; stronger effect = lower value; 0.2% of 330,000 active; activity change, negative = inhibition, % at 11.5 µM;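 active means activity change below a set negative limit, meaning inhibition stronger than a set level, cut at about -70% in these data; inconclusive means activity change between two set negative limits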; further: on the % scale 0 is the no-effect control and ±100 the full control effect
# Target sequence (P16473 whole entry, looked up): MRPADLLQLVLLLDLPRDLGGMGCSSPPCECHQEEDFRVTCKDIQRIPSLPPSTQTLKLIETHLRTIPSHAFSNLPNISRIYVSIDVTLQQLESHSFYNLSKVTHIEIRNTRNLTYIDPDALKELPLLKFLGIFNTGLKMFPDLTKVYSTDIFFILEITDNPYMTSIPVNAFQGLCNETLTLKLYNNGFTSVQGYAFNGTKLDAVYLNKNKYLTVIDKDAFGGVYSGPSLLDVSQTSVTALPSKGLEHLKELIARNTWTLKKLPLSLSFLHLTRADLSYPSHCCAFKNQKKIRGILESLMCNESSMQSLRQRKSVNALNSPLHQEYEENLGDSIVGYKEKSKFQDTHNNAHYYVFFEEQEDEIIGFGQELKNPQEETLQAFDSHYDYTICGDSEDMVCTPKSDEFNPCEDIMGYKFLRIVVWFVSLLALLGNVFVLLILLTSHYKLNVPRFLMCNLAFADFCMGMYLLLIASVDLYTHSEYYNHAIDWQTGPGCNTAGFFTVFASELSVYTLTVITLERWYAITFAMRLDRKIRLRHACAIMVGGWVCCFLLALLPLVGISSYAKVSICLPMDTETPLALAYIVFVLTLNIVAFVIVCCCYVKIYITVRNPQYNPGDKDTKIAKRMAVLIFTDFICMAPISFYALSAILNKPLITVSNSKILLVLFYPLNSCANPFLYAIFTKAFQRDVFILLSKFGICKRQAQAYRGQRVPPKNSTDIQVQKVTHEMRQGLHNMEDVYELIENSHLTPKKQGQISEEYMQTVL
#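 Read-out is FRET at 665 nm (cryptate excitation 337 nm) from a cryptate-tagged anti-cAMP antibody, competed by cell cAMP against cAMP-d2. Compounds are tested on freshly harvested TSHR cells challenged with 4nM TSH (EC80) for 2 hours at 37 deg C.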
# RXFP1 antag = qHTS Assay for Antagonists of the Relaxin Receptor RXFP1; Relaxin receptor 1 (Homo sapiens), Q9HBX9; HEK293-RXFP1, relaxin-stimulated cAMP HTRF, 30 min; stronger effect = lower value; activity change, negative = inhibition, % at 57.5 µM; 0.59% of 350,000 active; AID 1259400, 2018;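 active means activity change of -60% or lower, but not beyond a set lower limit; inconclusive means change between -60% and -40%, or beyond the set limit; inactive means change above -40%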; further: on the % scale 0 is the no-effect control and ±100 the full control effect
# RXFP1 ag = qHTS Assay for Agonists of the Relaxin Receptor RXFP1; HEK293T-RXFP1 cAMP TR-FRET, 30 min; response scale: percent of porcine relaxin response, buffer zero; Potency, µM (titrated, usually from 57.5 µM), without a hit: top-dose activation, most hits filed as activators; 0.3% of 370,000 active; active means well fitted activation curve with a large enough effect; inconclusive means small, poorly fitted or top-dose-only effect; further: potency means the concentration at half of the fitted maximal effect; on the % scale 0 is the no-effect control and ±100 the full control effect; nearly all actives have a fitted effect of over 60% in size
#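 HEK293T cells stably expressing RXFP1 were pretreated with the PDE4 inhibitor Ro 20174, exposed to compounds for 30 min at 37C, lysed, and cAMP was read by TR-FRET. Data normalized to buffer (basal) and 29 nM porcine relaxin (100%).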
# gsp antag = qHTS for Antagonists of gsp, the Etiologic Mutation Responsible for Fibrous Dysplasia/McCune-Albright Syndrome: qHTS; Potency, µM (top dose mostly 76.9 µM), for the others: top-dose activity change, negative = inhibition, hits mostly inhibitors; AID 624288, 2012; gsp-mutant cells, cAMP HTRF, 30 min; 0.4% of 340,000 active; calls by dose curve; cell line not stated here;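 further: intracellular cAMP measured with PDE inhibitor Ro 20-1724 present during compound exposure; potency means the concentration at half of the fitted maximal effect; on the % scale 0 is the no-effect control and ±100 the full control effect; nearly all actives have a fitted effect of over 65% in size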
#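 Measurement of cellular cAMP by homogeneous time-resolved fluorescence following a 30 min compound exposure at 37C. The PDE inhibitor […] was present throughout; the assay buffer was DPBS with 0.05% BSA and 0.005% Tween 20.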
# gsp ag = qHTS for Agonist of gsp, the Etiologic Mutation Responsible for Fibrous Dysplasia/McCune-Albright Syndrome: qHTS | 0.13% of 340,000 active | gsp mutant cells, cAMP HTRF, 30 min | Potency, µM (doses to about 76.9 µM), inactives show at the top dose activation (cAMP increase), actives largely listed as activators; active means well fitted activation curve with a large enough effect; inconclusive means small, poorly fitted or top-dose-only effect, or another doubt; inactive means no such curve, though single readings can be large or run the other way; cell line not stated here;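 further: phosphodiesterase inhibitor Ro 20-1724 added with compounds to block cAMP breakdown; potency means the concentration at half of the fitted maximal effect; nearly all actives have a fitted effect of over 60% in size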
#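 Cells stably selected in G418 were plated at 2000/well, grown 16-24 hr, then given compounds in DMSO with the PDE inhibitor […] (300 uM solution added) for 30 min at 37C; cAMP was read by HTRF.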
# An asterisk follows results filed as active; i = inactive; ? = inconclusive; . = no result given; [ ] = remark or other dose.
SMILES,Akt phos inh,TSHR antagonist,RXFP1 antag,RXFP1 ag,gsp antag,gsp ag
O=C(c1ccncc1)N1CCN(S(=O)(=O)c2cccc(Cl)c2)CC1,i,-4,-2,1%,3%,7%
COc1cc(-c2cc(OC)c3c(C)oc(C)c3c(=O)c2)ccc1OC(=O)c1cccc(Cl)c1,.,.,-76*,-2%,.,.
CCOc1ccccc1NC(=O)Cn1c(=O)n(-c2ccccc2)c(=O)c2c1c1cc(C)ccc1n2C,.,.,.,3%,.,.
CC1(C)CC(O)CC(C)(C)N1CC(O)COCc1ccccc1 (stereo unspecified),i,-134*,2,-1%,2%,?
Cc1cccc(NC(=O)C2CCN(S(=O)(=O)c3ccc4c(c3)NC(=O)CO4)CC2)c1,i,-134*,0,-2%,-9%,17%
Cn1c(-c2ccccc2)c(C=O)c2ccccc21,i,8,0,4%,-19%,?
CCc1sc(C(=O)N(CCCOC)c2c(N)n(CC(C)C)c(=O)[nH]c2=O)cc1C,i,7,-15,0%,8%,2%
CC/C(=N\NC(=O)c1nnn(-c2nonc2N)c1CN(C)c1ccccc1)c1ccccc1,.,-6,-102*,3%,1%,-5%
COc1cc(C2C(C#N)=C(N)Oc3cc(C)n(CCc4ccccc4)c(=O)c32)cc2c1OCO2 (stereo unspecified),-88%*,15,5,2%,24%,16%
Cc1ccc(-n2cc(CCCCCCCCC(=O)O)nn2)cc1,i,-14,.,-1%,-20%,37%
COc1ccc(S(=O)(=O)Nc2ccccc2C(=O)Nc2nc(-c3ccc(F)cc3)cs2)cc1OC,i,-88*,-28,4%,35µM*,-6%[15.4 µM]
Cc1ccc(Cl)cc1-n1ncc2c(NCc3ccc(F)cc3)ncnc21,.,.,-65*,-3%,.,.
CCCC1(C)C(C#N)(C#N)C1(C#N)C#N,.,-24,.,.,.,.
Cc1cccc(N2CCN(C(=O)C3CCN(S(=O)(=O)c4cccc5cccnc45)CC3)CC2C)c1 (stereo unspecified),i,-8,.,0%,-27%,-81%
CN1OC[C@@H]2CN(C(=O)CCc3ccccc3)[C@H](c3cccc(N4CCOCC4)c3)C[C@@H]21,i,.,.,.,0%,.
O=c1c2ccccc2nc(COc2ccccc2)n1/N=C/c1c[nH]c2ccccc12,i,14,.,0%,-6%,5%
O=C(CSc1nc(O)cc(=O)n1-c1ccccc1)Nc1ccc2c3c(cccc13)CC2,i,-23,?,2%,7.1µM*,-16%[15.4 µM]
Cc1cc2cc(CCNC(=O)c3ccc(S(=O)(=O)N4CCCC4)cc3)c(=O)[nH]c2cc1C,i,-77*,-31,0%,-15%,7%
Cc1ccnc(Nc2nc(-c3ccc(Cl)cc3)cs2)c1,i,-13,-3,0%,6%,?
COc1cc(C2C=C(C34CC5CC(CC(C5)C3)C4)NC(=S)N2)cc(OC)c1OC (stereo unspecified),-113%*,-14,-7,3%,?,3%
COc1cc(C(C#N)N2N=C(c3ccccc3)CC2c2ccccc2)ccc1O (stereo unspecified),-113%*,-2,8,2%,-13%,3%
CCC(Cc1ccccc1)NC(=O)Cn1cccc1C(=O)c1ccccc1 (stereo unspecified),.,-7,-114*,0%,-11%,3%
C[C@]1(Cn2ccnn2)[C@H](C(=O)O)N2C(=O)C[C@H]2S1(=O)=O,.,.,-5,.,.,.
CC(=O)N1c2c(cc(Br)cc2S(=O)(=O)NCc2ccc(C)cc2)CC1C (stereo unspecified),i,-14,7,1%,35µM*,12%[15.4 µM]
COc1ccc(C(=O)NCCN2CCCC2)cc1,i,1,4,1%,7%,1%[15.4 µM]
CCNc1nc(N2CCOCC2)nc(N(c2ccccc2)c2ccccc2)n1,-110%*,-2,2,-1%,-15%,-16%
O=C(NCc1ccc(/C=c2\sc3n(c2=O)CCN=3)o1)C(=O)Nc1ccccc1,.,7,.,1%,.,.
